From PubChem BioAssay AID1159580 (chemical genetic matrix, 2015)
Hit rate of the full screen: of about 5,500 compounds, about 2,000 (36%) were called active. Inconclusive results (about 18%) are left out. No stated cut-off is given here; in the data, active means normalized growth mostly below about 0.91 (no sharp cut-off); inconclusive means no clear call, values can overlap the other calls; inactive means mostly above about 0.92. The list shows a part of the results.

Assay: chemical genetic growth profiling, strain panel (AID 1159580);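 further: tested at 20 µM; growth read once vehicle control cultures reached saturation at 30 °C; 1 = growth at the plate median or of vehicle wells; lower values mean less growth of the strain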
Details: growth OD
[1] = S. cerevisiae deletion strains, locus YAL013W, strain DEP1, hits give low values
[2] = S. cerevisiae deletion strains, locus YBR229C, strain ROT2, hits give low values
[3] = S. cerevisiae deletion strains, locus YDL101C, strain DUN1, hits give low values
[4] = S. cerevisiae deletion strains, locus YDR150W, strain NUM1, hits give low values
[5] = S. cerevisiae deletion strains, locus YEL061C, strain CIN8, hits give low values
[6] = S. cerevisiae deletion strains, locus YGR078C, strain PAC10, hits give low values
[7] = S. cerevisiae deletion strains, locus YHR030C, strain SLT2, hits give low values
[8] = S. cerevisiae deletion strains, locus YHR087W, strain rtc3, hits give low values
[9] = S. cerevisiae deletion strains, locus YJL187C, strain SWE1, hits give low values
[10] = S. cerevisiae deletion strains, locus YJR043C, strain POL32, hits give low values
[11] = S. cerevisiae deletion strains, locus YJR075W, strain HOC1, hits give low values
[12] = S. cerevisiae deletion strains, locus YLR039C, strain RIC1, hits give low values
[13] = S. cerevisiae deletion strains, locus YLR058C, strain SHM2 (second series), hits give low values
[14] = S. cerevisiae deletion strains, locus YLR085C, strain ARP6, hits give low values
[15] = S. cerevisiae deletion strains, locus YLR262C, strain YPT6, hits give low values
[16] = S. cerevisiae deletion strains, locus YML094W, strain GIM5, hits give low values
[17] = S. cerevisiae deletion strains, locus YMR219W, strain ESC1, hits give low values
[18] = S. cerevisiae deletion strains, locus YMR263W, strain SAP30, hits give low values
[19] = S. cerevisiae deletion strains, locus YNL153C, strain GIM3, hits give low values
[20] = S. cerevisiae deletion strains, locus YNL298W, strain CLA4 (second series), hits give low values
[21] = S. cerevisiae deletion strains, locus YNL322C, strain KRE1, hits give low values
[22] = S. cerevisiae deletion strains, locus YNR030W, strain Alg12, hits give low values
[23] = S. cerevisiae deletion strains, locus YPL055C, strain LGE1, hits give low values
[24] = S. cerevisiae deletion strains, locus YPL241C, strain CIN2, hits give low values
[25] = S. cerevisiae deletion strains, locus YPR135W, strain CTF4, hits give low values
[26] = S. cerevisiae strains, strain wild type, hits give low values
[27] = S. cerevisiae deletion strains, locus YDL134C, strain PPH21, hits give low values

Measured: normalized growth

COc1cccc(NC(=S)NCc2ccco2)c1
inactive: [1] 0.979 | [2] 0.99 | [3] 1.03 | [4] 1.04 | [5] 0.979 | [6] 1.01 | [7] 0.88 | [8] 0.977 | [9] 0.984 | [10] 1.01 | [11] 1 | [12] 0.976 | [13] 0.984 | [14] 0.884 | [15] 0.97 | [16] 0.963 | [17] 0.992 | [18] 1.04 | [19] 1 | [20] 1.01 | [21] 0.994 | [22] 0.986 | [23] 0.976 | [24] 0.97 | [25] 0.956 | [26] 0.996

CC(Oc1ccc(Cl)cc1Cl)C(=O)NNC(=S)Nc1ccccc1 (centres undefined)
inactive: S. cerevisiae deletion strains, locus YAR019C, strain CDC15, hits give low values 0.983 | S. cerevisiae deletion strains, locus YBL105C, strain PKC1, hits give low values 0.978 | S. cerevisiae deletion strains, locus YBR135W, strain CKS1, hits give low values 0.982 | S. cerevisiae deletion strains, locus YBR136W, strain MEC1, hits give low values 0.98 | S. cerevisiae deletion strains, locus YBR160W, strain CDC28, hits give low values 0.975 | S. cerevisiae deletion strains, locus YDL017W, strain CDC7, hits give low values 0.986 | S. cerevisiae deletion strains, locus YDL028C, strain MPS1, hits give low values 0.977 | [3] 0.973 | S. cerevisiae deletion strains, locus YDL108W, strain KIN28, hits give low values 0.959 | S. cerevisiae deletion strains, locus YDL132W, strain cdc53, hits give low values 0.968 | S. cerevisiae deletion strains, locus YDL214C, strain PRR2, hits give low values 0.984 | S. cerevisiae deletion strains, locus YDR052C, strain DBF4, hits give low values 0.991 | S. cerevisiae deletion strains, locus YDR054C, strain cdc34, hits give low values 0.982 | S. cerevisiae deletion strains, locus YDR226W, strain ADK1, hits give low values 0.981 | S. cerevisiae deletion strains, locus YDR477W, strain SNF1, hits give low values 0.994 | S. cerevisiae deletion strains, locus YER123W, strain YCK3, hits give low values 0.983 | S. cerevisiae deletion strains, locus YER133W, strain GLC7, hits give low values 0.966 | S. cerevisiae deletion strains, locus YFL009W, strain cdc4, hits give low values 0.976 | S. cerevisiae deletion strains, locus YFL029C, strain CAK1, hits give low values 0.981 | S. cerevisiae deletion strains, locus YFR003C, strain YPI1, hits give low values 0.981 | S. cerevisiae deletion strains, locus YFR019W, strain FAB1, hits give low values 0.964 | S. cerevisiae deletion strains, locus YFR028C, strain CDC14, hits give low values 0.974 | S. cerevisiae deletion strains, locus YGR040W, strain KSS1, hits give low values 0.965 | S. cerevisiae deletion strains, locus YGR052W, strain FMP48, hits give low values 0.982 | S. cerevisiae deletion strains, locus YGR092W, strain DBF2, hits give low values 0.905 | [7] 0.974 | S. cerevisiae deletion strains, locus YHR079C, strain IRE1, hits give low values 1.01 | S. cerevisiae deletion strains, locus YHR082C, strain KSP1, hits give low values 1.03 | S. cerevisiae deletion strains, locus YHR205W, strain SCH9, hits give low values 0.906 | S. cerevisiae deletion strains, locus YIL147C, strain SLN1, hits give low values 0.97 | S. cerevisiae deletion strains, locus YJL095W, strain BCK1, hits give low values 0.927 | S. cerevisiae deletion strains, locus YJL128C, strain PBS2, hits give low values 0.943 | S. cerevisiae deletion strains, locus YJL157C, strain FAR1, hits give low values 0.973 | S. cerevisiae deletion strains, locus YJR016C, strain ILV3, hits give low values 0.971 | S. cerevisiae deletion strains, locus YJR066W, strain TOR1 (second series), hits give low values 0.94 | S. cerevisiae deletion strains, locus YJR066W, strain TOR1, hits give low values 1.01 | S. cerevisiae deletion strains, locus YKL048C, strain ELM1, hits give low values 0.974 | S. cerevisiae deletion strains, locus YKL067W, strain YNK1, hits give low values 0.966 | S. cerevisiae deletion strains, locus YKL101W, strain HSL1, hits give low values 0.957 | S. cerevisiae deletion strains, locus YKL193C, strain SDS22, hits give low values 0.977 | S. cerevisiae deletion strains, locus YKL203C, strain TOR2, hits give low values 1.02 | S. cerevisiae deletion strains, locus YLR113W, strain HOG1, hits give low values 0.981 | S. cerevisiae deletion strains, locus YLR133W, strain CKI1, hits give low values 0.959 | S. cerevisiae deletion strains, locus YLR403W, strain SFP1, hits give low values 0.908 | S. cerevisiae deletion strains, locus YML070W, strain DAK1, hits give low values 0.98 | S. cerevisiae deletion strains, locus YMR001C, strain CDC5, hits give low values 0.981 | S. cerevisiae deletion strains, locus YMR205C, strain PFK2 (second series), hits give low values 0.968 | S. cerevisiae deletion strains, locus YMR277W, strain FCP1, hits give low values 0.98 | S. cerevisiae deletion strains, locus YNL006W, strain LST8, hits give low values 0.976 | S. cerevisiae deletion strains, locus YNL020C, strain ARK1, hits give low values 0.954 | S. cerevisiae deletion strains, locus YNL161W, strain CBK1, hits give low values 0.984 | S. cerevisiae deletion strains, locus YNL183C, strain NPR1, hits give low values 1.01 | S. cerevisiae deletion strains, locus YNL207W, strain RIO2, hits give low values 0.958 | S. cerevisiae deletion strains, locus YNL222W, strain SSU72, hits give low values 0.973 | S. cerevisiae deletion strains, locus YNL307C, strain MCK1 (second series), hits give low values 0.873 | S. cerevisiae deletion strains, locus YOL078W, strain AVO1, hits give low values 0.972 | S. cerevisiae deletion strains, locus YOL136C, strain PFK27, hits give low values 0.938 | S. cerevisiae deletion strains, locus YOR061W, strain CKA2, hits give low values 0.968 | S. cerevisiae deletion strains, locus YOR119C, strain RIO1, hits give low values 1.03 | S. cerevisiae deletion strains, locus YOR231W, strain MKK1, hits give low values 0.993 | S. cerevisiae deletion strains, locus YOR329C, strain SCD5, hits give low values 0.982 | S. cerevisiae deletion strains, locus YPL031C, strain PHO85, hits give low values 0.995 | S. cerevisiae deletion strains, locus YPL153C, strain RAD53, hits give low values 0.993 | S. cerevisiae deletion strains, locus YPL204W, strain HRR25, hits give low values 0.944 | S. cerevisiae deletion strains, locus YPL209C, strain IPL1, hits give low values 0.98 | S. cerevisiae deletion strains, locus YPL256C, strain CLN2, hits give low values 1.12 | S. cerevisiae deletion strains, locus YPR025C, strain CCL1, hits give low values 0.978 | S. cerevisiae deletion strains, locus YPR106W, strain ISR1, hits give low values 0.977 | S. cerevisiae deletion strains, locus YPR111W, strain DBF20, hits give low values 0.961 | S. cerevisiae deletion strains, strain NNK1, hits give low values 0.973 | S. cerevisiae deletion strains, strain TSCII, hits give low values 0.983

CCN(C(=S)Nc1ccc(OC)cc1)c1ccccc1
inactive: [1] 1 | [2] 1.02 | [3] 1.01 | [27] 1.01 | [4] 0.917 | [5] 1 | [6] 0.989 | [7] 1.12 | [8] 1.01 | [9] 1.01 | [10] 1.01 | [11] 1 | S. cerevisiae deletion strains, locus YKL190W, strain CNB1, hits give low values 1.02 | [12] 0.921 | [13] 1.03 | [14] 0.976 | [15] 0.985 | [16] 1 | [17] 1.02 | [18] 1.01 | [19] 0.988 | [20] 0.99 | [21] 1.02 | [22] 0.992 | [23] 0.89 | [24] 0.999 | [25] 0.884

CCC(=O)Oc1ccc(NC(=S)NCCCO)cc1
inactive: [1] 1 | [2] 1 | [3] 0.998 | [27] 0.992 | [4] 1 | [5] 1.01 | [6] 1 | S. cerevisiae deletion strains, locus YGR229C, strain SMI1, hits give low values 1 | [7] 1.05 | [8] 0.999 | [9] 1 | [10] 1 | [11] 1.01 | [12] 0.996 | [13] 1 | [14] 1.04 | [15] 1 | [16] 1.04 | [17] 1 | [18] 1.01 | S. cerevisiae deletion strains, locus YMR307W, strain GAS1, hits give low values 1.04 | [19] 1.01 | [20] 1.01 | [21] 1.01 | [22] 1.02 | S. cerevisiae deletion strains, locus YOL006C, strain TOP1, hits give low values 1.01 | [23] 1.01 | [24] 1.04 | [25] 1.22 | [26] 0.993
